Source: PubChem (National Center for Advancing Translational Sciences (NCATS))
MARV entry inh – blocks Marburg virus binding to or entry into cells; Marburg virus pseudotyped entry inhibition, cell reporter; Potency, µM (series often up to 37.8 µM), inactives show at the top dose activity change, negative = inhibition, usual class: inhibitors; 1.8% of 300,000 active; AID 540276; calls by dose curve; tested in HEK293 cells; further: potency means the concentration at half of the fitted maximal effect
HCMV antiviral – inhibitors of human cytomegalovirus; HFF cells, HCMV-luciferase reporter, 72 h; hits give low values; activity change, negative = inhibition, % at 57.5 µM; 4.5% of 410,000 active; in the data active means activity change below about -60%; inconclusive means no clear call, values can overlap the other calls; inactive means above about -39%
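Two compound doses tested in HFFs infected with HCMV-luciferase, MOI 1 PFU/cell, 72 h at 37C. Lysate luminescence read with OneGlo; data normalized against buffer-only and 10uM Salinomycin inhibitor controls.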
LASV entry inh – blocks Lassa virus binding to or entry into cells | Lassa virus pseudotype entry inhibition, cell reporter | Potency, µM (top dose mostly 37.9 µM), for inactives: top-dose activity change, negative = inhibition, hits mostly inhibitors | 1.2% of 300,000 active; calls by dose curve; tested in HEK293 cells; further: potency means the concentration at half of the fitted maximal effect; nearly all actives have a fitted effect of over 50% in size
FMDV inh – foot and mouth disease virus antiviral activity. FMDV antiviral cell-based qHTS. Potency, µM (titrated, usually from 57.9 µM), for inactives: top-dose activity change, negative = inhibition, most hits filed as inhibitors. 1.2% of 410,000 active; calls by dose curve; tested in HEK293T cells; further: read-out not given here; potency means the concentration at half of the fitted maximal effect; nearly all actives have a fitted effect of over 45% in size
Starred values were filed as active, the others as inactive; ? = inconclusive; · = not tested or not shown; ! = not confirmed by another sample; [ ] = another dose, or the depositor's remark. An excerpt weighted towards active compounds, which were near 6.2% of everything screened. On the % scale 0 is the no-effect control and ±100 the full control effect.

SMILES | MARV entry inh | HCMV antiviral | LASV entry inh | FMDV inh
COCC(=O)N/N=C(\C)CC(=O)Nc1ccccc1C(N)=O | ? | -2 | 22% | -13%
COc1ccc(CN2CCN(Cc3ccccc3C(F)(F)F)CC2)c(OC)c1 | 11µM* | ? | ? | -18%
CC1(C)CC(=O)c2c(oc3ccc(NS(=O)(=O)c4cccc5cccnc45)cc23)C1 | ? | ? | ? | 11µM*
CC(C)c1ccc(NC(=O)c2ccc(F)c(S(=O)(=O)N3CCN(c4ccccc4F)CC3)c2)cc1 | · | -37 | 20%[46.1 µM] | -18%
COC(=O)c1c(NC(=O)C2CCCO2)sc2c1CCC2 (stereo not drawn) | 19% | -37 | 0% | 11%
COc1cc(Nc2ccccn2)cc(C(=O)Nc2cccc(C(F)(F)F)c2)c1 | · | -69*! | · | ?
COc1ccc(NC(=O)CN2CCN(CC(=O)Nc3ccccc3Cl)CC2)cc1Cl | -2% | 8 | -11% | 40µM*
CC(C)NC(=O)C1CC(=O)N(CCc2ccc(F)cc2)C1 (stereo not drawn) | · | -4 | · | 0%
COC(=O)c1ccc(/C=C(\C#N)c2ccccn2)cc1 | · | -26 | · | 68%
Cc1sc(NC(=S)NC(=O)c2ccc(C(C)(C)C)cc2)c(C#N)c1C | 8.2µM* | ? | ? | ?
O=C(CN1c2ccccc2S(=O)(=O)c2ccccc21)Nc1ccccc1F | 2%[46.1 µM] | -63* | -14%[46.1 µM] | 0%
CCCCCCCC(=O)Nc1ccc(C(=O)N/N=C/c2cccc([N+](=O)[O-])c2)cc1 | ? | -69* | ? | -10%
CCN(CC)S(=O)(=O)c1cccc(C(=O)OCC(=O)C23CC4CC(CC(C4)C2)C3)c1 | 7% | -11 | ? | 9%
COc1ccc(Oc2c(C(F)(F)F)oc3c(CN4CCCC(C)C4)c(O)ccc3c2=O)cc1 (stereo not drawn) | -4%[46.1 µM] | -61* | 14%[46.1 µM] | 0%
Cc1ccc(/C=C2/SC(=S)N(CCC(=O)N3CCN(C)CC3)C2=O)cc1 | ? | -74* | 3% | 16%
C[C@H](CO)N1C[C@H](C)[C@@H](CN(C)C(=O)c2ccccc2)OCc2cn(nn2)CCCC1=O | · | 11 | · | 0%
COC(=O)c1[nH]c2ccccc2c1NC(=O)CN1CCN(C/C=C/c2ccccc2)CC1 | 18µM* | -61* | ? | ·
COC(=O)c1c(C)oc2cc(Br)c(OCC(=O)C(C)(C)C)cc12 | -3% | 0 | ? | 2%
O=C(Nc1cccc(-n2cccn2)c1)C1CCCN(Cc2cc3ccccc3[nH]2)C1 (stereo not drawn) | ? | -11 | ? | -16%
Cc1cccc(-n2c(/C=C/c3ccc([N+](=O)[O-])o3)nc3ccccc3c2=O)c1 | ? | -104* | ? | ?
COc1ccc(-n2c(-c3ccccc3)nnc2-c2ccc(Cl)cc2)cc1 | 10%[46.1 µM] | 8 | 1% | -13%
O=C(NCc1ccc(F)cc1)c1cc(S(=O)(=O)N2CCCCC2)ccc1Cl | · | -102* | · | -9%
O=C(c1ccccc1)C(CCC(CN1CCOCC1)C(=O)c1ccccc1)CN1CCOCC1 (stereo not drawn) | ? | -105* | 14µM* | 25µM*
O=C(NCCc1c[nH]c2ccccc12)c1ccccc1 | 7% | 66 | ? | 40%
COc1ccc(-c2noc(CCC(=O)NCCCN3CCN(c4ccccc4F)CC3)n2)cc1 | · | -67* | · | ?
SMILES | MARV entry inh | HCMV antiviral | LASV entry inh | FMDV inh
CN(NC(=O)C(C)(C)C)c1nc(-c2ccccc2)nnc1C(F)(F)F | 10% | -63* | 10% | -11%
Cc1nnc(N2CCC(C(=O)NCCc3ccccc3)CC2)c2nn(-c3ccc(Cl)cc3)c(C)c12 | · | -11 | 12%[46.1 µM] | 0%
Cc1oc(-c2ccc3c(c2)OCCO3)cc1C(=O)NCC(=O)O | ? | -13 | ? | 28µM*
CCCN(C(=O)c1cc(S(=O)(=O)N2CCc3ccccc32)cn1C)c1ccc(OCC)cc1 | · | -75* | 17%[46.1 µM] | -8%
O=C(c1ccc2c3c(cccc13)CC2)C1CCCN(Cc2ncc[nH]2)C1 (stereo not drawn) | -20%[46.1 µM] | -4 | ? | -15%
COc1cccc(OC)c1C(=O)Oc1ccc2c(c1)O/C(=C\c1ccncc1)C2=O | 7.1µM* | -75* | 5% | ?
Fc1ccc(C2CC(c3cccs3)=NN2c2ccccc2)cc1 (stereo not drawn) | ? | -21 | ? | ?
Cc1cccc(-n2c(/C=C/c3ccccc3O)nc3ccccc3c2=O)c1 | · | -98* | ? | ?
CCOc1ccc(CCNC(=O)COC(=O)/C=C/c2ccccc2)cc1OCC | -15% | -87* | 11% | -18%
Cc1ccc(N=C2C(=O)Nc3ccccc32)cc1 | · | 16 | · | -10%
COc1cc(CCC(=O)Nc2ccc(C)c(S(=O)(=O)N3CCCCCC3)c2)cc(OC)c1OC | ? | -70* | ? | 18µM*
O=C(NCc1ccco1)c1ccc(N2CCOCC2)c([N+](=O)[O-])c1 | -18%[46.1 µM] | ? | ? | 0%
C=CCNC(=S)/N=c1/ccccn1CCC | 5% | -107* | · | -7%
COc1ccc(S(=O)(=O)N(CC(=O)Nc2ccc(OC)cc2OC)c2ccc(Cl)cc2)cc1 | ? | -25 | ? | 3.2µM*
Cc1ccccc1OCCCCn1c(CO)nc2ccccc21 | ? | -94* | ? | ?
CC(=O)Nc1ccccc1-c1nc(CNC(=O)c2ccc(-c3ccccc3F)cc2)c(C)o1 | · | · | · | 16%
Cc1cc(NC(=O)c2ccc(C#N)cc2)n(-c2ccccc2)n1 | · | 4 | · | 2%
Cc1[nH]c2ccccc2c1C1(O)C(=O)N(Cc2ccccc2Cl)c2ccccc21 (stereo not drawn) | -2%[46.1 µM] | ? | ? | ?
CCOc1ccc(NC(=O)C(=O)NCCc2ccccc2)cc1 | · | 4 | -8%[46.1 µM] | -1%
COc1ccc(-n2c(=O)c(-c3cccs3)nc3cnc(N(C)C)nc32)cc1 | · | · | · | -11%
O=C1/C(=C\c2ccco2)SC(=S)N1Cc1ccccc1 | 15%[46.1 µM] | -19 | -14% | -17%
O=C(Cc1ccc(S(=O)(=O)N2CCOCC2)s1)Nc1cc(Cl)ccc1Cl | -7%[46.1 µM] | 19 | 2% | -8%
CC1(C(=O)NS(=O)(=O)c2ccc(Cl)s2)CCN1C(=O)C1(c2ccc(Cl)cc2)CCC1 (stereo not drawn) | · | 2 | · | 7%
COc1cc(CNCCC2CCOC(C)(C)C2)ccc1O (stereo not drawn) | -12%[46.1 µM] | 4 | ? | -12%
Cc1ccc(Sc2ccc(NC(=O)CCl)cc2)c(C)c1 | -21% | 18 | ? | 32µM*
CN(C)/C=C/C(=C\C(=O)C(F)(F)F)Nc1ccc(C(F)(F)F)cc1 | · | 22 | · | ?
